{"source": "the antibiotic and cytotoxicity screens of Wong et al. (2023)", "note": "Out of some 39,000 compounds screened, about 3,300 (8.5%) were called active. Only a selection was taken, and actives are over-represented in it overall.", "data": [{"tested_on": "HepG2", "assay": "cytotoxicity call (relative viability < 0.9)", "conditions": "10 µM", "values": [{"molecule": "CCC(C)C(=O)OC1CC(O)C=C2C=CC(C)C(CCC(O)CC(O)CC(=O)[O-])C21.[Na+]", "note": "(stereo not given)", "cytotoxicity call": "inactive"}, {"molecule": "CN1CCN(C(=O)C[C@H]2CC[C@@H](NC(=O)c3ccc4c(c3)OCO4)[C@H](CO)O2)CC1", "cytotoxicity call": "inactive"}, {"molecule": "C[C@@H]1CN([C@H](C)CO)C(=O)Cc2cc(NC(=O)Nc3ccc(C(F)(F)F)cc3)ccc2O[C@@H]1CN(C)C(=O)Nc1ccc(F)cc1", "cytotoxicity call": "active"}, {"molecule": "Cc1noc(C)c1NC(=O)Nc1ccc2c(c1)CC(=O)N([C@H](C)CO)C[C@H](C)[C@@H](CN(C)C(=O)Nc1cccc3ccccc13)O2", "cytotoxicity call": "inactive"}, {"molecule": "COc1ccc(CN(C)C[C@H]2OCCCC[C@@H](C)Oc3ccc(NC(=O)Nc4c(C)noc4C)cc3C(=O)N([C@H](C)CO)C[C@@H]2C)cc1", "cytotoxicity call": "inactive"}, {"molecule": "Cc1noc(C)c1S(=O)(=O)N(C)C[C@H]1Oc2ccc(NS(=O)(=O)c3ccc(F)cc3)cc2CC(=O)N([C@@H](C)CO)C[C@H]1C", "cytotoxicity call": "inactive"}, {"molecule": "C[C@H]1CN([C@@H](C)CO)C(=O)c2cccc(NS(=O)(=O)c3ccc(Cl)cc3)c2O[C@H]1CN(C)Cc1ccc(Oc2ccccc2)cc1", "cytotoxicity call": "inactive"}, {"molecule": "C[C@H]1CN([C@@H](C)CO)C(=O)c2cc(NC(=O)CCCN(C)C)ccc2O[C@@H]1CN(C)C(=O)Nc1ccccc1", "cytotoxicity call": "inactive"}, {"molecule": "O=C1CN(S(=O)(=O)Cc2ccccc2)C[C@@H]2[C@H](c3ccc(C#Cc4cccc(F)c4)cc3)[C@@H](CO)N12", "cytotoxicity call": "inactive"}, {"molecule": "C[C@@H]1CN([C@@H](C)CO)C(=O)c2cc(NS(=O)(=O)c3cccs3)ccc2O[C@@H]1CN(C)S(=O)(=O)c1cn(C)cn1", "cytotoxicity call": "inactive"}, {"molecule": "Cc1noc(C)c1S(=O)(=O)Nc1cccc2c1O[C@H](CN(C)S(C)(=O)=O)[C@H](C)CN([C@H](C)CO)C2=O", "cytotoxicity call": "inactive"}, {"molecule": "CCC(=C/[C@H](C)C/C=C/C(C)=C/[C@@H](C)C(=O)[C@@H](C)[C@H](O)[C@@H](C)C/C(C)=C/C(=O)O)/C=C/[C@@H]1OC(=O)C=C[C@@H]1C", "cytotoxicity call": "active"}, {"molecule": "C#CCOC(=O)[C@@H]1[C@@H](C(=O)O)[C@@H]2C=C[C@@H]1C2", "cytotoxicity call": "inactive"}, {"molecule": "C[C@H](CO)N1C[C@H](C)[C@H](CN(C)Cc2ccc(-c3ccccc3)cc2)Oc2c(NS(=O)(=O)c3ccc(F)cc3)cccc2C1=O", "cytotoxicity call": "active"}, {"molecule": "CC(C)NC(=O)N(C)C[C@H]1Oc2ccc(NC(=O)Cc3ccccc3)cc2CC(=O)N([C@@H](C)CO)C[C@H]1C", "cytotoxicity call": "inactive"}, {"molecule": "C[C@@H]1CN([C@@H](C)CO)C(=O)Cc2cc(NC(=O)NC3CCCCC3)ccc2O[C@H]1CN(C)C(=O)Nc1cccc2ccccc12", "cytotoxicity call": "inactive"}, {"molecule": "C[C@@H]1CCCCO[C@H](CN(C)C(=O)CCC(F)(F)F)[C@@H](C)CN([C@H](C)CO)C(=O)c2cc(NC(=O)Nc3ccccc3)ccc2O1", "cytotoxicity call": "inactive"}, {"molecule": "C[C@H](CO)N1C[C@H](C)[C@H](CN(C)S(=O)(=O)c2ccccc2)Oc2ncc(C#Cc3cccc(F)c3)cc2C1=O", "cytotoxicity call": "inactive"}, {"molecule": "C[C@@H]1CN([C@H](C)CO)C(=O)c2cccc(NC(=O)c3cnccn3)c2O[C@H]1CN(C)C(=O)Nc1ccc2c(c1)OCO2", "cytotoxicity call": "inactive"}, {"molecule": "C[C@@H]1CN([C@@H](C)CO)C(=O)c2cc(NC(=O)Nc3ccccc3)ccc2O[C@@H](C)CCCCO[C@H]1CN(C)C(=O)OC(C)(C)C", "cytotoxicity call": "inactive"}, {"molecule": "COc1ccc(S(=O)(=O)N(C)C[C@@H]2Oc3ccc(NC(=O)NC(C)C)cc3C(=O)N([C@H](C)CO)C[C@H]2C)cc1", "cytotoxicity call": "inactive"}, {"molecule": "COC(=O)[C@H](Cc1ccccc1)N1CC2=CC(=O)[C@H](C3CC3)[C@H]2[C@@H]1[C@@H](O)CCn1cc(-c2cccc(/C=C/C(=O)NO)c2)nn1", "cytotoxicity call": "inactive"}, {"molecule": "C=CCSC1=N[C@@]2(COCc3ccc(OC)cc3)Oc3ccccc3[C@H]([C@H]2CO[Si](C)(C)C(C)(C)C)N1C(=O)c1ccccc1", "cytotoxicity call": "inactive"}, {"molecule": "Cc1ccc(S(=O)(=O)Nc2ccc3c(c2)C(=O)N([C@@H](C)CO)C[C@H](C)[C@H](CN(C)Cc2ccc4c(c2)OCO4)OCCCC[C@H](C)O3)cc1", "cytotoxicity call": "inactive"}, {"molecule": "COc1cc(CCC(=O)O)oc(=O)c1", "cytotoxicity call": "inactive"}, {"molecule": "Cc1ccc(S(=O)(=O)N(C)C[C@H]2OCCCC[C@H](C)Oc3ccc(NC(=O)C4CCCCC4)cc3C(=O)N([C@H](C)CO)C[C@H]2C)cc1", "cytotoxicity call": "inactive"}, {"molecule": "C[C@@H]1O[C@@H](O[C@@H]2CC[C@@]3(C)[C@@H](CC[C@]4(C)[C@@H]3CC=C3[C@@H]5CC(C)(C)CC[C@]5(C(=O)O[C@@H]5O[C@H](CO[C@@H]6O[C@H](CO)[C@@H](O)[C@H](O)[C@H]6O)[C@@H](O)[C@H](O)[C@H]5O)CC[C@]34C)[C@]2(C)CO)[C@H](O)[C@H](O[C@@H]2OC[C@@H](O)[C@H](O)[C@H]2O)[C@H]1O", "cytotoxicity call": "inactive"}, {"molecule": "C[C@H]1CN([C@@H](C)CO)C(=O)Cc2cc(NC(=O)Cc3cn(C)c4ccccc34)ccc2O[C@H]1CN(C)Cc1ccc(Cl)c(Cl)c1", "cytotoxicity call": "inactive"}, {"molecule": "C[C@@H]1CN([C@@H](C)CO)C(=O)Cc2cc(NS(=O)(=O)c3ccc(Cl)cc3)ccc2O[C@@H]1CN(C)Cc1ccc(Oc2ccccc2)cc1", "cytotoxicity call": "active"}, {"molecule": "Cc1ncc(NC(=O)c2ccc(CN3CCN(C)CC3)c(C(F)(F)F)c2)cc1Nc1nccc(-c2cccnc2)n1", "cytotoxicity call": "active"}, {"molecule": "O=C(C[C@H]1C[C@H]2c3cc(NS(=O)(=O)c4ccc(F)cc4)ccc3O[C@H]2[C@H](CO)O1)NCc1ccc(Oc2ccccc2)cc1", "cytotoxicity call": "active"}, {"molecule": "CC(C)(C)S(=O)N1Cc2cc(C(=O)N[C@@H]3CCN(Cc4ccccc4)C3)nc(-c3cccc(C#CCC4CCCC4)c3)c2[C@@H]1CCO", "note": "(stereo not given in full)", "cytotoxicity call": "inactive"}, {"molecule": "O=C1O[C@@H](c2ccccc2)[C@@H](c2ccccc2)N2[C@@H](c3ccc(OCCO)cc3)[C@]3(C(=O)Nc4ccc(C#CC5=CCCCC5)cc43)[C@@H](C(=O)NC[C@H](O)c3ccccc3)[C@H]12", "cytotoxicity call": "active"}, {"molecule": "C[C@H](CO)N1C[C@H](C)[C@H](CN(C)Cc2ccc(Oc3ccccc3)cc2)Oc2ccc(NC(=O)Cn3cnnn3)cc2CC1=O", "cytotoxicity call": "inactive"}, {"molecule": "COc1ccc(C#Cc2ccc([C@H]3[C@H](CO)N4CCCCN(S(=O)(=O)c5cn(C)cn5)C[C@@H]34)cc2)cc1", "cytotoxicity call": "inactive"}, {"molecule": "COc1c2occc2c(OC)c2c(=O)cc(C)oc12", "cytotoxicity call": "active"}, {"molecule": "CSCC[C@H](NC(=O)[C@@H](N)Cc1c[nH]c2ccccc12)C(=O)N[C@@H](CC(=O)O)C(=O)N[C@@H](Cc1ccccc1)C(N)=O", "cytotoxicity call": "inactive"}, {"molecule": "C[C@@H]1CCCCO[C@H](CN(C)Cc2ccc3c(c2)OCO3)[C@@H](C)CN([C@H](C)CO)C(=O)c2cc(NC(=O)Nc3ccc(F)cc3)ccc2O1", "cytotoxicity call": "active"}, {"molecule": "O=c1[nH]ncn1-c1ccccc1", "cytotoxicity call": "inactive"}, {"molecule": "O=C(C[C@H]1C[C@H]2c3cc(NC(=O)c4ccc5c(c4)OCO5)ccc3O[C@H]2[C@H](CO)O1)NCc1ccc(Oc2ccccc2)cc1", "cytotoxicity call": "active"}, {"molecule": "Cc1ccc(S(=O)(=O)Nc2ccc3c(c2)C(=O)N([C@@H](C)CO)C[C@H](C)[C@H](CN(C)C(=O)NC2CCCCC2)OCCCC[C@@H](C)O3)cc1", "cytotoxicity call": "inactive"}, {"molecule": "C[C@@H]1[C@@H]([Si](C)(C)F)[C@H](CCn2cc([C@H](O)c3ccccc3)nn2)O[C@@]12C(=O)N(c1ccccc1)c1ccccc12", "cytotoxicity call": "active"}, {"molecule": "O=C1O[C@H](c2ccccc2)[C@H](c2ccccc2)N2[C@H]1[C@@H](C(=O)NC[C@@H](O)c1ccccc1)[C@]1(C(=O)Nc3ccc(C#CC4(O)CCCCCC4)cc31)[C@H]2c1ccccc1OCCO", "cytotoxicity call": "inactive"}, {"molecule": "C[C@@H]1CCCCO[C@H](CN(C)S(=O)(=O)c2ccc(F)cc2)[C@H](C)CN([C@H](C)CO)C(=O)c2cc(NC(=O)Nc3cccc4ccccc34)ccc2O1", "cytotoxicity call": "inactive"}, {"molecule": "CCCN(C)C[C@@H]1OCCCC[C@H](C)Oc2ccc(NC(=O)Nc3ccc(F)cc3)cc2C(=O)N([C@H](C)CO)C[C@@H]1C", "cytotoxicity call": "inactive"}]}]}
